The record followed here is PubChem BioAssay (NCATS).

Values without a mark were called inactive. Unless noted, calls follow the shape of the dose curve; as a rule, active = well fitted curve in either direction with a large enough effect (not every such curve was filed as active); inconclusive = small, poorly fitted or top-dose-only effect, or another doubt; inactive = flat fitted curve, though single readings scatter. Records with an inconclusive call do not appear.

The first assay deals with Glucocorticoid receptor (Homo sapiens) (UniProt P04150). As to the kind of experiment: GR-GFP Redistribution (AID 450;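 active = compounds whose dose series gives a full or clear partial fitted curve of increased nuclear translocation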; also: potency is read from the fitted curve at half-maximal effect). The note with it: U2OS GR-GFP nuclear translocation, laser cytometry, 2 h.
Glucocorticoid receptor (Homo sapiens), sequence (P04150 whole entry, looked up): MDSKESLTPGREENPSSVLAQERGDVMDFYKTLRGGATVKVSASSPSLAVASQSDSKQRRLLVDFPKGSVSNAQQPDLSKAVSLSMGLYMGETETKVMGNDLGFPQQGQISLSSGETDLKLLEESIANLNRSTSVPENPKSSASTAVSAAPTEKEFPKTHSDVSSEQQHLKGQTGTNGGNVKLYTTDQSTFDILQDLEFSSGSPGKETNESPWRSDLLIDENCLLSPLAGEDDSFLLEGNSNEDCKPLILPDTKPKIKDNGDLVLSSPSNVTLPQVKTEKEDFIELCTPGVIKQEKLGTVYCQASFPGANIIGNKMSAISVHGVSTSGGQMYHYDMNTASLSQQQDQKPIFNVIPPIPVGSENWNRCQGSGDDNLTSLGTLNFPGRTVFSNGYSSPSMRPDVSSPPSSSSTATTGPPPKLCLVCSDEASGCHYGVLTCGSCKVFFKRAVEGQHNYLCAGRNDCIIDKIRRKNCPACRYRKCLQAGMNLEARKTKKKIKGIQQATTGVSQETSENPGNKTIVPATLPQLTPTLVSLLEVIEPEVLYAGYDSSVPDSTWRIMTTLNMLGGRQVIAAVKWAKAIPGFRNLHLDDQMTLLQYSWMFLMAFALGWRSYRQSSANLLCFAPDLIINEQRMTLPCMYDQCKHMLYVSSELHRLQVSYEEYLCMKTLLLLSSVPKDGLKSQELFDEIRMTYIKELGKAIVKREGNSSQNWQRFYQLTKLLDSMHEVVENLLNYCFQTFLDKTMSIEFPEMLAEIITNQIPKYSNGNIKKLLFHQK
For `Cc1cc(C)c2c(SCc3ccc(Cl)cc3Cl)nc(N)nc2n1`, the Potency is above 46 µM.

Consider `CC(=O)Nc1nc(NC(C)=O)c2[nH]c(CO)nc2n1`, for which the Potency was above 46 µM. Same read-out and setting: the result for `Clc1ccc(CN2CCCN(Cc3ccc(Cl)cc3)C2c2cc3ccccc3c3ccccc23)cc1` reads above 46 µM; that for `Oc1ccc(Cn2c(-c3ccc(O)cc3)nc3ccccc32)cc1`, above 46 µM. Turning to `O=S(=O)(O)c1cc(N=Nc2cccc3ccccc23)c(O)c2ncccc12`, the Potency was above 46 µM.

With `CC(C)(N)CO[C@H]1C[C@H]2CC[C@@]1(C)C2(C)C`, the Potency was above 46 µM. For the compound `CC(=O)N[C@@H]1CONC1=O`, the Potency is above 46 µM.

For the compound `c1ccc([C@H](c2cccc3c2ccc2ccccc23)[C@H](c2ccccc2)c2cccc3c2ccc2ccccc23)cc1`, the Potency is above 46 µM. With `O=C(O)CCc1c2ccc(=O)c(O)c-2oc2c(O)c(O)ccc12`, the Potency was above 46 µM. For the compound `N[C@@](CCc1ccccc1)(C(=O)O)c1ccccc1`, the Potency is above 46 µM.

For another assay the target is unchanged. The assay can be described thus: GR-EFC Redistribution (AID 451; calls by dose curve; also: potency is read from the fitted curve at half-maximal effect). To be noted: CHO-K1 GR-EFC translocation, beta-gal luminescence, 2 h. An outline of the steps: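 CHO-K1 cells expressing nuclear EA and GR-ED fragments of b-gal; compounds titrated up to 46 uM final, 2 h at 37 C. GR nuclear translocation read as complemented b-gal luminescence after 1 h RT detection.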
As to `C[C@H](Br)C(=O)c1ccc2cc(Br)c3ccccc3c2c1`, the Potency is above 9.22 µM. Turning to `COc1ccc(C(=O)N2CCC3(CCCN(C(=O)Nc4cccc(F)c4)C3)CC2)cc1`, the Potency was above 46 µM. For the compound `Cc1cc(C)c2c(SCc3ccc(Cl)cc3Cl)nc(N)nc2n1`, the Potency was above 9.22 µM. As to `CC(=O)Nc1nc(NC(C)=O)c2[nH]c(CO)nc2n1`, the Potency is above 9.22 µM. For `Nc1nc2c(ncn2[C@@H]2C=C[C@@H](CO)C2)c(=O)[nH]1`, the Potency was above 9.22 µM. On the same count and under the same terms, next, `Cn1c(=S)c2[nH]c(SCCN3CCCC3)nc2n(C)c1=O`: above 9.22 µM; `C/C(CC/C(C)=N/O)=N/O`: above 9.22 µM; `Oc1ccc(Cn2c(-c3ccc(O)cc3)nc3ccccc32)cc1`: above 9.22 µM. On the same count and under the same terms, the result for `NCCNCC1CCNCC1` reads above 9.22 µM; that for `COC(=O)N1CCC2(CCCN(Cc3cc(C(F)(F)F)cc(C(F)(F)F)c3)C2)CC1`, above 46 µM. Take `CC(C)(N)CO[C@H]1C[C@H]2CC[C@@]1(C)C2(C)C`: the Potency is above 9.22 µM. Consider `CC(=O)N[C@@H]1CONC1=O`, for which the Potency was above 9.22 µM. On the same count and under the same terms, the result for `O=C1C(=O)c2ccccc2C(O)=C1C(CCc1ccccc1)C1=C(O)c2ccccc2C(=O)C1=O` reads above 9.22 µM; that for `C[N+](C)(N)Cc1csc(-c2ccc(Cl)cc2)n1`, above 9.22 µM; that for `CC1=NCC[N@@+]1(CCc1ccccc1)Cc1ccccc1`, above 9.22 µM.

With `CN(CC(=O)O)Cc1c(O)c(Cl)cc(Cl)c1Cl`, the Potency was above 9.22 µM. The same measure, in the same setting: the result for `O=C(O)CS(=O)c1ccc2c3c(cccc13)C(=O)c1ccccc1-2` (centres undefined) reads above 9.22 µM. Still for that read-out and setting: the result for `O=S(=O)(c1ccccc1)N1CCC[C@@]2(CCN(Cc3ccccc3)C2)C1` reads above 46 µM. Same read-out and setting: next, `c1ccc([C@H](c2cccc3c2ccc2ccccc23)[C@H](c2ccccc2)c2cccc3c2ccc2ccccc23)cc1`: above 9.22 µM.

Consider `O=C(O)CCc1c2ccc(=O)c(O)c-2oc2c(O)c(O)ccc12`, for which the Potency is above 9.22 µM. On to `O=C(O)C1(Nc2ccc(Cl)cc2)CCCC1`, for which the Potency was above 9.22 µM. On to `O=c1cc(CF)[nH]c(=S)[nH]1`, for which the Potency is above 9.22 µM.

With `O=C(N/N=C\c1ccc2c(c1)CCC2)c1ccccc1O`, the Potency is above 9.22 µM. Turning to `N[C@@](CCc1ccccc1)(C(=O)O)c1ccccc1`, the Potency is above 9.22 µM.

With `CC1CCC(O)([C@](C)(C(=O)O)c2ccccc2)CC1` (some centres undefined), the Potency was above 9.22 µM. Same read-out and setting: the result for `O=C1Nc2ccccc2C1=Nc1ccc(S(=O)(=O)Nc2nccs2)cc1` reads above 9.22 µM; that for `O=[N+]([O-])c1ccc(Cl)c(CNc2ncnc3c2ncn3[C@@H]2CCCCO2)c1`, above 9.22 µM.

The target of another assay is Mitogen-activated protein kinase 10 (Mus musculus) (UniProt Q61831). As to the kind of experiment: JNK3 AlphaScreen Assay (AID 530).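 Also: kinase came from lysate of stimulated human HepG2 cells; signal reports phosphorylation of biotinylated GST-cJun 1-79 at Ser73 with 10 µM ATP; % is scaled to controls: 0 for no effect and ±100 for the full control effect.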 The note with it: JNK3 lysate, c-Jun phosphorylation; series mostly up to 11.4 µM; activity change, negative = inhibition: at the top concentration. In a few lines: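 Pre-activated (IL-1β/TNFα) JNK3 in HepG2 lysates phosphorylates biotin-GST-cJun(1-79), 10 uM ATP; anti-phospho-cJun(Ser73) AlphaScreen read at room temperature, pH 7.6 Tris buffer. Compounds pre-incubated 15 min as titrations.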
(In Alpha technology, singlet oxygen from a donor bead excites a nearby acceptor bead.)
On to `C[C@H](Br)C(=O)c1ccc2cc(Br)c3ccccc3c2c1`, for which the “activity change, negative = inhibition” value is 2.91%. The same measure, in the same setting: next, `COc1ccc(C(=O)N2CCC3(CCCN(C(=O)Nc4cccc(F)c4)C3)CC2)cc1`: -12.4% [at 57.1 µM]. Consider `Cc1cc(C)c2c(SCc3ccc(Cl)cc3Cl)nc(N)nc2n1`, for which the “activity change, negative = inhibition” value was -0.335%. Still for that read-out and setting: next, `CC(=O)Nc1nc(NC(C)=O)c2[nH]c(CO)nc2n1`: 4.48%; `Clc1ccc(CN2CCCN(Cc3ccc(Cl)cc3)C2c2cc3ccccc3c3ccccc23)cc1`: 4.38%. Still for that read-out and setting: next, `COc1cc(-c2[o+]c3cc(O)cc(O)c3cc2O)cc(O)c1O`: 3.85%; `O=C(O)[C@@H](O)[C@@H](O)[C@H](O)[C@H](O)CO`: 7.86%. Same read-out and setting: next, `Nc1nc2c(ncn2[C@@H]2C=C[C@@H](CO)C2)c(=O)[nH]1`: 2.55%; `Cn1c(=S)c2[nH]c(SCCN3CCCC3)nc2n(C)c1=O`: 30.2%.

`C/C(CC/C(C)=N/O)=N/O`: the “activity change, negative = inhibition” value was 4.4%. Same read-out and setting: next, `Oc1ccc(Cn2c(-c3ccc(O)cc3)nc3ccccc32)cc1`: -0.0762%; `NCCNCC1CCNCC1`: 1.26%. Same read-out and setting: the result for `CO[C@@H]1/C=C\O[C@]2(C)Oc3c(C)c(O)c4c(O)c(cc(O)c4c3C2=O)NC(=O)/C(C)=C\C=C/[C@H](C)[C@@H](O)[C@H](C)[C@H](O)[C@H](C)[C@H](OC(C)=O)[C@@H]1C` reads 0.0502%; that for `N#[N+]c1ccc(Nc2ccccc2)cc1`, -3.8%; that for `COC(=O)N1CCC2(CCCN(Cc3cc(C(F)(F)F)cc(C(F)(F)F)c3)C2)CC1`, -3.85% [at 57.1 µM].

With `CC(C)(N)CO[C@H]1C[C@H]2CC[C@@]1(C)C2(C)C`, the “activity change, negative = inhibition” value was 4.2%. On to `CC(=O)N[C@@H]1CONC1=O`, for which the “activity change, negative = inhibition” value is 6.01%. As to `CC1=NN(c2ccc(S(=O)(=O)O)cc2)C(=O)/C1=C\c1ccc(Cl)cc1`, the “activity change, negative = inhibition” value is -2.05%. For the compound `C[N+](C)(N)Cc1csc(-c2ccc(Cl)cc2)n1`, the “activity change, negative = inhibition” value was 0.555%.

`CC1=NCC[N@@+]1(CCc1ccccc1)Cc1ccccc1`: the “activity change, negative = inhibition” value is 2.11%. The same measure, in the same setting: the result for `CN(CC(=O)O)Cc1c(O)c(Cl)cc(Cl)c1Cl` reads -0.76%; that for `O=C(O)CS(=O)c1ccc2c3c(cccc13)C(=O)c1ccccc1-2` (centres undefined), 21.6%. `O[C@@H](COc1ccc(Cl)cc1Cl)CN1CCCC1`: the “activity change, negative = inhibition” value was 1.93%.

In the case of `O=S(=O)(c1ccccc1)N1CCC[C@@]2(CCN(Cc3ccccc3)C2)C1`, the “activity change, negative = inhibition” value is 2.97% [at 57.1 µM].

For `c1ccc([C@H](c2cccc3c2ccc2ccccc23)[C@H](c2ccccc2)c2cccc3c2ccc2ccccc23)cc1`, the “activity change, negative = inhibition” value was 3.32%.

For `O=C(O)CCc1c2ccc(=O)c(O)c-2oc2c(O)c(O)ccc12`, the “activity change, negative = inhibition” value was -24.1%. The same measure, in the same setting: next, `O=C(O)C1(Nc2ccc(Cl)cc2)CCCC1`: 2.97%; `O=c1cc(CF)[nH]c(=S)[nH]1`: 2.84%. Consider `C[C@@]12CCC(=O)C=C1CC[C@H]1[C@@H]2[C@@H](O)C[C@]2(C)[C@@H]1CC[C@@]2(O)C(=O)CO`, for which the “activity change, negative = inhibition” value was 0.463%. Same read-out and setting: next, `O=C(N/N=C\c1ccc2c(c1)CCC2)c1ccccc1O`: 1.39%. Take `N[C@@](CCc1ccccc1)(C(=O)O)c1ccccc1`: the “activity change, negative = inhibition” value was 6.11%. In the case of `CC1CCC(O)([C@](C)(C(=O)O)c2ccccc2)CC1` (some centres undefined), the “activity change, negative = inhibition” value is -0.219%.

For the compound `C[C@H]1C[C@H]2[C@H]3CCC4=CC(=O)C=C[C@@]4(C)[C@]3(F)[C@H](O)C[C@]2(C)[C@@]1(O)C(=O)COP(=O)(O)O`, the “activity change, negative = inhibition” value was 1.64%. Still for that read-out and setting: next, `O=C1Nc2ccccc2C1=Nc1ccc(S(=O)(=O)Nc2nccs2)cc1`: 4.93%.

In the case of `N[C@@H](Cc1ccccc1)C(=O)O`, the “activity change, negative = inhibition” value was 3.23%. On the same count and under the same terms, next, `C[C@]12CC[C@H]3c4ccc(O)cc4CC[C@@H]3[C@H]1CC[C@@H]2OP(=O)(O)O`: -0.553%; `O=[N+]([O-])c1ccc(Cl)c(CNc2ncnc3c2ncn3[C@@H]2CCCCO2)c1`: 1.61%.
